In PubChem BioAssay (EPA / NIEHS):
Calls of active or inactive are those of the source. Rule for the calls: active = hit-call score of the fitted dose curve at least 0.9, where 1 is the maximum; inactive = score below 0.9.

Key:
[1] = read-out: Fatty acid synthase (Homo sapiens) (UniProt P49327); assay: LTEA_HepaRG_FASN: Life Technologies and Expression Analysis (LTEA) Assay for Fatty Acid Synthase (FASN) using HepaRG (AID 2283448); details: mRNA level, 48 h; actives raise or lower the signal;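 for AC50: differentiated human HepaRG liver cells in serum-free induction medium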
Procedure, shortened: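 HepaRG, 48 h exposure, 8-pt half-log series top 100 uM, 0.5% DMSO vehicle, duplicates. Readout: FASN transcript by Fluidigm qRT-PCR; housekeeping-normalized; bidirectional curve fit vs DMSO baseline.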

[2] = read-out: Cyclin Dependent Kinase Inhibitor 1A (CDKN1A), CDKN1A (gene 1026); assay: LTEA_HepaRG_CDKN1A: Life Technologies and Expression Analysis (LTEA) Assay for Cyclin Dependent Kinase Inhibitor 1A (CDKN1A) using HepaRG (AID 2283450); details: mRNA level, 48 h; actives raise or lower the signal
Procedure, shortened: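 Expression quantified by Fluidigm qRT-PCR with ACTB, GAPDH and POLR2A normalization, fitted bidirectionally against 0.5% DMSO. Cells: HepaRG, plated 48 h then treated 48 h in serum-free induction medium, top concentration 100 uM with half-log dilutions.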

[3] = read-out: Cyclin D1 (CCND1), CCND1 (gene 595); assay: LTEA_HepaRG_CCND1: Life Technologies and Expression Analysis (LTEA) Assay for Cyclin D1 (CCND1) using HepaRG (AID 2283451); details: mRNA level, 48 h; actives raise or lower the signal;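 for AC50: differentiated human HepaRG liver cells in serum-free induction medium; TaqMan qRT-PCR transcript level normalised to ACTB GAPDH and POLR2A housekeeping genes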
Procedure, shortened: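 Expression of CCND1 was quantified by qRT-PCR on Fluidigm arrays using ACTB, GAPDH and POLR2A as reference genes. HepaRG cultures, plated 48 h beforehand, were dosed for 48 h at up to 100 uM (half-log, 8 points) in 0.5% DMSO.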

[4] = read-out: catalase (CAT), CAT (gene 847); assay: LTEA_HepaRG_CAT: Life Technologies and Expression Analysis (LTEA) Assay for catalase (CAT) using HepaRG (AID 2283452); details: mRNA level, 48 h; actives raise or lower the signal
Procedure, shortened: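 HepaRG cells in serum-free induction medium, 0.5% DMSO vehicle, exposed 48 h in duplicate over 8 half-log concentrations from 100 uM. CAT mRNA measured by qRT-PCR, normalized to ACTB, GAPDH, POLR2A; bidirectional fit versus DMSO.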

[5] = read-out: Cytochrome P450 (CYP1A1), CYP1A1 (gene 1543); assay: LTEA_HepaRG_CYP1A1: Life Technologies and Expression Analysis (LTEA) Assay for Cytochrome P450 (CYP1A1) using HepaRG (AID 2283454); details: mRNA level, 48 h; actives raise or lower the signal
Procedure, shortened: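 CYP1A1 transcript levels measured by Fluidigm qRT-PCR against three housekeeping genes, 48 h after chemical dosing of human HepaRG cells (highest concentration 100 uM, half-log steps, 0.5% DMSO vehicle). Gain or loss of signal fitted relative to DMSO.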

[6] = read-out: CFLAR gene, CFLAR (gene 8837); assay: LTEA_HepaRG_CFLAR: Life Technologies and Expression Analysis (LTEA) Assay for CFLAR gene using HepaRG (AID 2283455); details: mRNA level, 48 h; actives raise or lower the signal
Procedure, shortened: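 qRT-PCR read-out (Fluidigm/TaqMan) of CFLAR mRNA, normalized to three housekeeping genes, in differentiated human HepaRG cells after 48 h chemical exposure; 8-point half-log series from 100 uM in 0.5% DMSO; bidirectional curve fitting versus DMSO.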

[7] = read-out: Forkhead box O1 (FOXO1), FOXO1 (gene 2308); assay: LTEA_HepaRG_FOXO1: Life Technologies and Expression Analysis (LTEA) Assay for Forkhead box O1 (FOXO1) using HepaRG (AID 2283456); details: mRNA level, 48 h; actives raise or lower the signal
Procedure, shortened: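 HepaRG, 48 h exposure, 8-pt half-log series from 100 uM in 0.5% DMSO, duplicates; Fluidigm qRT-PCR mRNA, housekeeping-normalised; bidirectional fit vs DMSO baseline.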

[8] = read-out: growth arrest and DNA damage 45 (GADD45A), GADD45A (gene 1647); assay: LTEA_HepaRG_GADD45A: Life Technologies and Expression Analysis (LTEA) Assay for growth arrest and DNA damage 45 (GADD45A) using HepaRG (AID 2283458); details: mRNA level, 48 h; actives raise or lower the signal
Procedure, shortened: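 HepaRG, 48 h exposure, 8 conc. (top 100 uM, half-log steps), 0.5% DMSO vehicle, duplicates. Read-out: qRT-PCR mRNA level, housekeeping-normalized (ACTB/GAPDH/POLR2A). Curves fit bidirectionally vs DMSO baseline.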

[9] = read-out: Forkhead box O3 (FOXO3), FOXO3 (gene 2309); assay: LTEA_HepaRG_FOXO3: Life Technologies and Expression Analysis (LTEA) Assay for Forkhead box O3 (FOXO3) using HepaRG (AID 2283459); details: mRNA level, 48 h; actives raise or lower the signal
Procedure, shortened: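 qRT-PCR readout of FOXO3 transcript, normalized to three housekeeping genes (ACTB, GAPDH, POLR2A); gain or loss fitted against 0.5% DMSO vehicle. HepaRG cells, 48 h chemical exposure, 8-point half-log series, top 100 uM.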

[10] = read-out: ABC Transporter (ABCB1), ABCB1 (gene 5243); assay: LTEA_HepaRG_ABCB1: Life Technologies and Expression Analysis (LTEA) Assay for ABC Transporter (ABCB1) using HepaRG (AID 2283460); details: mRNA level, 48 h; actives raise or lower the signal
Procedure, shortened: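 HepaRG, 48 h exposure, 8-pt half-log series from 100 uM, 0.5% DMSO vehicle, duplicates. Readout: ABCB1 transcript by Fluidigm TaqMan qRT-PCR, housekeeping-normalized; bidirectional curve fit vs DMSO baseline.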

[11] = read-out: ABC Transporter (ABCC3), ABCC3 (gene 8714); assay: LTEA_HepaRG_ABCC3: Life Technologies and Expression Analysis (LTEA) Assay for ABC Transporter (ABCC3) using HepaRG (AID 2283462); details: mRNA level, 48 h; actives raise or lower the signal
Procedure, shortened: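 Transcript level by TaqMan qRT-PCR, normalised to three housekeeping genes, fitted in both directions relative to vehicle. Chemicals tested in duplicate at eight half-log concentrations up to 100 uM for 48 h on HepaRG cells (0.5% DMSO).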

[12] = read-out: ABC Transporter (ABCB11), ABCB11 (gene 8647); assay: LTEA_HepaRG_ABCB11: Life Technologies and Expression Analysis (LTEA) Assay for ABC Transporter (ABCB11) using HepaRG (AID 2283463); details: mRNA level, 48 h; actives raise or lower the signal
Procedure, shortened: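 HepaRG, 48 h exposure, 8-pt half-log CRC top 100 uM, 0.5% DMSO vehicle, duplicates. Readout: TaqMan qRT-PCR of ABCB11 mRNA, housekeeping-normalized (ACTB/GAPDH/POLR2A). Bidirectional fit vs DMSO baseline.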

[13] = read-out: ABC Transporter (ABCC2), ABCC2 (gene 1244); assay: LTEA_HepaRG_ABCC2: Life Technologies and Expression Analysis (LTEA) Assay for ABC Transporter (ABCC2) using HepaRG (AID 2283464); details: mRNA level, 48 h; actives raise or lower the signal
Procedure, shortened: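 Endpoint is ABCC2 transcript level from qRT-PCR, normalized to three housekeeping genes and fitted bidirectionally relative to DMSO. Human HepaRG cells received test chemical for 48 h at up to 100 uM (8 points, half-log steps, 0.5% DMSO), duplicate wells.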

[14] = read-out: Broad substrate specificity ATP-binding cassette transporter ABCG2 (Homo sapiens) (UniProt Q9UNQ0); assay: LTEA_HepaRG_ABCG2: Life Technologies and Expression Analysis (LTEA) Assay for ABC Transporter (ABCG2) using HepaRG (AID 2283465); details: mRNA level, 48 h; actives raise or lower the signal
Procedure, shortened: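 HepaRG, 48 h exposure, 8-pt half-log series from 100 uM, 0.5% DMSO vehicle, duplicates. Readout: ABCG2 transcript by qRT-PCR (Fluidigm array), housekeeping-normalized; bidirectional curve fit relative to DMSO baseline.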

[15] = read-out: ATP-citrate lyase (ACLY), ACLY (gene 47); assay: LTEA_HepaRG_ACLY: Life Technologies and Expression Analysis (LTEA) Assay for ATP-citrate lyase (ACLY) using HepaRG (AID 2283466); details: mRNA level, 48 h; actives raise or lower the signal
Procedure, shortened: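 qRT-PCR readout of ACLY transcript after 48 h chemical treatment of HepaRG cells; expression normalized to three housekeeping genes. Eight-point half-log series, highest 100 uM, 0.5% DMSO vehicle. Gain or loss fitted against DMSO baseline.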

[16] = read-out: Peroxisomal acyl-coenzyme A oxidase 1 (ACOX1) gene, ACOX1 (gene 51); assay: LTEA_HepaRG_ACOX1: Life Technologies and Expression Analysis (LTEA) Assay for Peroxisomal acyl-coenzyme A oxidase 1 (ACOX1) gene using HepaRG (AID 2283467); details: mRNA level, 48 h; actives raise or lower the signal
Procedure, shortened: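 HepaRG, 48 h chemical exposure, 8-pt half-log series from 100 uM top, 0.5% DMSO vehicle, duplicates. Readout: ACOX1 mRNA by Fluidigm qRT-PCR, housekeeping-normalized; bidirectional fit vs DMSO baseline.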

[17] = read-out: flavin-containing dimethylaniline monooxygenases 3 (FMO3), FMO3 (gene 2328); assay: LTEA_HepaRG_FMO3: Life Technologies and Expression Analysis (LTEA) Assay for flavin-containing dimethylaniline monooxygenases 3 (FMO3) using HepaRG (AID 2283453); details: mRNA level, 48 h; actives raise or lower the signal;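 for AC50: differentiated human HepaRG liver cells in serum-free induction medium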
Procedure, shortened: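 Eight-point concentration-response in serum-free HepaRG cultures (top 100 uM, 0.5% DMSO, 48 h). Read-out: FMO3 mRNA level normalized to three endogenous control genes, fitted bidirectionally versus vehicle.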

[18] = CEETOX_H295R_TESTO: CeeTox H295R High-throughput Steroidogenesis Assay for Testosterone (TESTO) (AID 2283457); details: actives raise or lower the signal
Procedure, shortened: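 Testosterone secreted into the medium over 48 h by H295R cells (maximum passage 10) was quantified by LC-MS/MS after MTBE extraction. Fitted in both directions against DMSO, with concentrations diluted until MTT viability was ≥70%.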

[19] = read-out: growth arrest and DNA damage 45 (GADD45B), GADD45B (gene 4616); assay: LTEA_HepaRG_GADD45B: Life Technologies and Expression Analysis (LTEA) Assay for growth arrest and DNA damage 45 (GADD45B) using HepaRG (AID 2283461); details: mRNA level, 48 h; actives raise or lower the signal
Procedure, shortened: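 Transcript level quantified by Fluidigm TaqMan qRT-PCR with three housekeeping genes for normalization, analyzed for up- or down-regulation against 0.5% DMSO. HepaRG cultures dosed 48 h at eight half-log concentrations up to 100 uM, duplicates.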

[20] = read-out: Cyclin D2 (CCND2), CCND2 (gene 894); assay: LTEA_HepaRG_CCND2: Life Technologies and Expression Analysis (LTEA) Assay for Cyclin D2 (CCND2) using HepaRG (AID 2283449); details: mRNA level, 48 h; actives raise or lower the signal;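 note: CCND2 transcript measured by TaqMan qRT-PCR and normalised to three housekeeping genes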
Procedure, shortened: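 HepaRG, 48 h dosing, 8-pt half-log curve from 100 uM, 0.5% DMSO; duplicate wells. Readout: CCND2 transcript by microfluidic qRT-PCR, housekeeping-normalised; bidirectional fit vs DMSO baseline.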

Measured: AC50

Sequence of Fatty acid synthase (Homo sapiens) (P49327 whole entry, looked up): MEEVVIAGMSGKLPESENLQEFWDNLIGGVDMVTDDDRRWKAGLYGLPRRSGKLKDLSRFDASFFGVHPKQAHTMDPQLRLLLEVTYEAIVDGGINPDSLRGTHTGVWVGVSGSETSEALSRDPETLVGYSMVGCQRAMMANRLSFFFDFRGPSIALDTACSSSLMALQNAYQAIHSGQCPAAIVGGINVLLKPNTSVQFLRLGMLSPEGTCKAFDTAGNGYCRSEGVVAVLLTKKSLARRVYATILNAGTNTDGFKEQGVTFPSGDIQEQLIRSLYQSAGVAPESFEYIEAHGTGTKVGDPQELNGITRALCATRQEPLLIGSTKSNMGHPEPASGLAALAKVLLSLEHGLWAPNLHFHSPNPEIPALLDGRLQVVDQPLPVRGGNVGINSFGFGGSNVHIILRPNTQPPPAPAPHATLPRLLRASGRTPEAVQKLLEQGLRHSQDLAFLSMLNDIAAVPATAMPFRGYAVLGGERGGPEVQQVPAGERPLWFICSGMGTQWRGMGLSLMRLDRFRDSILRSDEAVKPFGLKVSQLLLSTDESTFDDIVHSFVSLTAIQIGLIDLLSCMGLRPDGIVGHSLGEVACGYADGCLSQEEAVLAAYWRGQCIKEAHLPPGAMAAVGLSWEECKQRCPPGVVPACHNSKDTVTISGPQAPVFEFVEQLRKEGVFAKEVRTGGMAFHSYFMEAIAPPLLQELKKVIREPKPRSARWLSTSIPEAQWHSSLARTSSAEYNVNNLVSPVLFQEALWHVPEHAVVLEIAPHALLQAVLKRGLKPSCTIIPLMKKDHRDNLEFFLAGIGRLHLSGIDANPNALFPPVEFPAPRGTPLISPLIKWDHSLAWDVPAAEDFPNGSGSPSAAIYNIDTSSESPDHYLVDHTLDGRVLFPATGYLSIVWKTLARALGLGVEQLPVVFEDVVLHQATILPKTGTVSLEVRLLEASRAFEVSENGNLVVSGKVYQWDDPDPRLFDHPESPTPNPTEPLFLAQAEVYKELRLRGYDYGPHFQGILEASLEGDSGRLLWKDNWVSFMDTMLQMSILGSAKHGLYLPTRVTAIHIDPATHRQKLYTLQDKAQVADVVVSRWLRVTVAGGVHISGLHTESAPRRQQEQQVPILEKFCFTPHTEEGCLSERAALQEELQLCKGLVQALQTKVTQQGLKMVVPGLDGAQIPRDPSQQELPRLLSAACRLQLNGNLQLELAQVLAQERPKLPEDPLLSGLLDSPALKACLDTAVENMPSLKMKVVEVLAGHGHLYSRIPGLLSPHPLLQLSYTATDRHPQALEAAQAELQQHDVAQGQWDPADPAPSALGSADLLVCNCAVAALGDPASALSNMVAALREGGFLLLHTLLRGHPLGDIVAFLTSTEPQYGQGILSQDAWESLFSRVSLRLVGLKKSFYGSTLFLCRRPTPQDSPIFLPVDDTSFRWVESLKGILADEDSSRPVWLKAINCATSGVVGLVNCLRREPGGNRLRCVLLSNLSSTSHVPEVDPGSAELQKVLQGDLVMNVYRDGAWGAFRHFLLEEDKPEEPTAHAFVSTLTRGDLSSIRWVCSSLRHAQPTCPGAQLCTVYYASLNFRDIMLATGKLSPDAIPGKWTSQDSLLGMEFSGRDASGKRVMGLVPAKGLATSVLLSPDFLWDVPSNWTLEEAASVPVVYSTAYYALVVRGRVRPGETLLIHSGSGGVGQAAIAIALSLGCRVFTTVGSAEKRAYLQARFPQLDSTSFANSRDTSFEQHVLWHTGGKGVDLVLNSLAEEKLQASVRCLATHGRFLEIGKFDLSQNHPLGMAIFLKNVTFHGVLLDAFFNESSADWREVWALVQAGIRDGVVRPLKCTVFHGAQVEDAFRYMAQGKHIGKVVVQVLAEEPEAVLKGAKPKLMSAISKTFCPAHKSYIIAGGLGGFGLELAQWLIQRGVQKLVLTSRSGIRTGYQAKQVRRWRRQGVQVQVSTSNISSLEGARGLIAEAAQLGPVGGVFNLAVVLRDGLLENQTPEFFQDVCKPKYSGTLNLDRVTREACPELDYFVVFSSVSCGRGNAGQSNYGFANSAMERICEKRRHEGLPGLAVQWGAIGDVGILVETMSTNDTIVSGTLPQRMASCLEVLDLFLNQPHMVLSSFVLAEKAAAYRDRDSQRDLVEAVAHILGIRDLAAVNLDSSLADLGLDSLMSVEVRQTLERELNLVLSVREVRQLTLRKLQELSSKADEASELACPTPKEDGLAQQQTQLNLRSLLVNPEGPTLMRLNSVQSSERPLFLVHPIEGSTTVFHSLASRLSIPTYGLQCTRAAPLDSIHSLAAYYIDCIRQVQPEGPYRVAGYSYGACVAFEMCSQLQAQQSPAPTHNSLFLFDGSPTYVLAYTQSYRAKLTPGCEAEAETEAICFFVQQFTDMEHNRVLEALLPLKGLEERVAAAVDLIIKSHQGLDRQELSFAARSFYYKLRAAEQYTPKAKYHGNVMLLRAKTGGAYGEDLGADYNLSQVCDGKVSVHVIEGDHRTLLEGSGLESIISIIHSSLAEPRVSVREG
Sequence of Broad substrate specificity ATP-binding cassette transporter ABCG2 (Homo sapiens) (Q9UNQ0 whole entry, looked up): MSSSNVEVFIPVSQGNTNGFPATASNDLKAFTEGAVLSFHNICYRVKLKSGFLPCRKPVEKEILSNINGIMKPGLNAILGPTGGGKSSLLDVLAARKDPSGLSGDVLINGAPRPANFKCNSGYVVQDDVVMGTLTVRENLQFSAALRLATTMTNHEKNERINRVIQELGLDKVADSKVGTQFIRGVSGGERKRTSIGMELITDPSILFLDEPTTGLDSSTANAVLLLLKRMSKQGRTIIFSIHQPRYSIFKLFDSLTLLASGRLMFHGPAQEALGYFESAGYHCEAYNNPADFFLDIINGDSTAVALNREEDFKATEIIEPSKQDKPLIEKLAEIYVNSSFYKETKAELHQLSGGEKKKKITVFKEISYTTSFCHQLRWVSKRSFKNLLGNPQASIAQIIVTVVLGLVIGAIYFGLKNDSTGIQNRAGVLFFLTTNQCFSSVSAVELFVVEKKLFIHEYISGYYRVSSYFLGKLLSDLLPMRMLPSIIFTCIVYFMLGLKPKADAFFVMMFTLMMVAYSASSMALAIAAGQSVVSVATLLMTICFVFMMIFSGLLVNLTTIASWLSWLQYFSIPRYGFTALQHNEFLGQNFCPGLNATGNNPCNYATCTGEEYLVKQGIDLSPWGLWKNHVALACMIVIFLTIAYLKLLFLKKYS

O=C(O)Cc1cc(I)c(Oc2cc(I)c(O)c(I)c2)c(I)c1
active: [1] 60.2 µM | [2] 33.5 µM | [3] 33.5 µM | [4] 45.4 µM | [6] 33.5 µM | [7] 50.7 µM | [8] 50.2 µM | [9] 24.8 µM | [11] 52.4 µM | [12] 19.9 µM | [13] 57.7 µM | [14] 51.7 µM | [15] 56.3 µM | [16] 56.8 µM
inactive: [5] | [10]

Nc1cccc2c(N)cccc12
active: [1] 18.3 µM | [5] 9 µM | [9] 22.4 µM | [12] 50 µM
not listed: [14] | [20]
inactive: all other assays above

Cc1cc(CCN2CCN(c3nsc4ccccc34)CC2)cc2c1NC(=O)CC2(C)C
inactive: [3] | [6] | [7] | [8] | [9] | [19] | [11] | [15]
active: [1] 50 µM | [2] 76.7 µM | [4] 73.4 µM | [17] 77.8 µM | [5] 7.65 µM | [10] 79.8 µM | [12] 74.7 µM | [13] 85.1 µM | [16] 75.2 µM

OCCC(F)(F)C(F)(F)C(F)(F)C(F)(F)C(F)(F)C(F)(F)C(F)(F)C(F)(F)F
not listed: [14] | [17] | [18] | [19]
inactive: all other assays above

Oc1cc2ccccc2c2ccccc12
active: [5] 30.7 µM | [12] 38.9 µM
not listed: [14] | [17] | [18] | [19] | [20]
inactive: all other assays above

OC1CCC(C2CCCCC2)CC1 (centres undefined)
not listed: [14] | [17] | [18] | [19]
inactive: all other assays above

COCC(C)OCC(C)O (centres undefined)
active: [5] 50 µM
not listed: [14] | [17] | [18] | [19]
inactive: all other assays above
